# Test results published in ChEMBL document CHEMBL3988442, “University of Dundee, Small-Polar-MMV Screening Library” (2021).
# The campaign covered roughly 66,000 compounds. About 960 (1.5%) showed an effect of 50% or more. This excerpt belongs to a sample that is enriched for strong results.
# Tested on: Trypanosoma brucei
# Test: Trypanosoma brucei 72 hour study
# Assay type: functional, organism-based
# Set-up: scale not given: in the data most compounds retested in dose-response had high values
SMILES,"Percent Effect (30 µM, 30.03 µM)","Percent Effect (30.3 µM, […])"
FC1(F)CCN(Cc2ccccn2)CC12CCN(c1cnccn1)C2.O=C(O)C(F)(F)F.O=C(O)C(F)(F)F.O=C(O)C(F)(F)F (centres undefined),–,-80.37%
CN1CCN(C(=O)C2CCN(c3cccnn3)CC2)CC1,–,-20.3%
CO[C@@H]1CCN(c2nnc(C)s2)C[C@@H]1Cc1cccc(C)c1.O=C(O)C(F)(F)F,–,-8.568%
CN(c1ccncn1)C1CC2(CCN(C(=O)Cc3cccs3)C2)C1 (centres undefined),–,-10.04%
Fc1ccc(CN2CCC3(CCCN(c4nncs4)C3)C2)cc1.O=C(O)C(F)(F)F (centres undefined),–,-195.3%
CC[C@H](C)[C@H](N)C(=O)N1CC(=O)c2sc(Nc3ccc(F)cc3)nc2C1,–,54.3%
Cc1ccsc1C(=O)NCc1ccnc(C2CCCOC2)n1 (centres undefined),–,54.51%
CN(c1ccc(CNC(=O)c2ccc(O)nc2)cc1)C1CCCCC1,-19.08%,–
O=C(Nc1cccc(CN2CCOC2=O)c1)N1CCCC1,-2.123%,–
O=C(NCCCn1ccccc1=O)c1cnc(-c2ccsc2)s1,22.57%,–
Cc1c(Br)cc2c(c1C)OCC(N(C)C)C2=O (centres undefined),–,0.8254%
CN(C)C[C@@H]1CCC[C@@H]2CN(c3ncccn3)C[C@@H]21.O=C(O)C(F)(F)F,–,-12.16%
COCCN1CCC(CNC(=O)CCc2cc(F)ccc2F)C1 (centres undefined),-4.617%,–
CC1=N[C@@]2(CC[C@@H]3CN(Cc4ccccc4F)C[C@@H]32)C(=O)N1CC1CC1.O=C(O)C(F)(F)F,55.44%,–
CCOc1ccc(N2CCCN=C2NC(=O)c2cccc(OC)c2)cc1,–,-26.63%
Cn1nccc1C(=O)N1CC[C@]2(C[C@H](OCc3ccccn3)CO2)C1.O=C(O)C(F)(F)F,–,-48.61%
COCC(=O)NC[C@]12COC[C@H]1CN(Cc1ccc3c(c1)OCO3)C2.O=C(O)C(F)(F)F,–,5.113%
Cn1cc(CN2CCC(F)(F)C3(CCN(c4cccc(F)c4)C3)C2)cn1 (centres undefined),–,99.39%
CC(C)NC(=O)N1CC[C@H]2N(C)CC[C@@]2(C(=O)Nc2cccnc2)CC1,–,-97.82%
Cc1c[nH]nc1C1CCN(C(=O)Cn2cccn2)C1 (centres undefined),–,-30.39%
O=C(NCCc1ccn(-c2ccc(F)cc2)n1)C1CCCOC1 (centres undefined),–,101.3%
COc1cccc(C(=O)N2CCc3nc(C4CCCN4)ncc3C2)c1.Cl (centres undefined),–,-17.69%
CS(=O)(=O)N1C[C@H]2CCC[C@@]2(COc2ccccn2)C1.O=C(O)C(F)(F)F,-36.44%,–
Cc1cc(C(=O)NCc2cc(C)oc2C)no1,-30.84%,–
COC1CCN(C(=O)Cc2csc(-c3ncccn3)n2)CC1,9.896%,–
CC(C)c1n[nH]c(C2CN(C(=O)CCn3ccccc3=O)CCO2)n1 (centres undefined),52.13%,–
FC1(F)CCN(Cc2ccccn2)CC12CCN(c1ncccn1)C2.O=C(O)C(F)(F)F (centres undefined),–,-64.14%
Cc1ccc(CN2CCC3(CC2)C(=O)N(CC(C)C)CCN3C)s1.O=C(O)C(F)(F)F.O=C(O)C(F)(F)F,–,-75.61%
CC(C)CN1CCC(NC(=O)c2ccc(F)cc2F)CC1,-0.8337%,–
